In the supplement of paper PMC7411640:
Where a name gives a salt, the structure may show the parent alone.

Tested on: MDA-MB-468
Assay: phospho-S6 immunofluorescence (DAPI-normalised), per-plate z-score; higher = higher phospho-S6 signal (less pathway suppression)
Details: 24 h
Protocol: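 GPCR-targeted compound library (MedChemExpress HY-L006) tested on MDA-MB-468 PTEN-null TNBC cells in 384-well plates at 0.1, 1 or 10 uM, combined with vehicle, GDC0941 450 nM or lapatinib 1 uM, for 24 h. Phospho-S6 (S240/244) immunofluorescence normalised to DAPI and expressed as a per-plate z-score; values are the mean of biological triplicates.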

SMILES	phospho-S6 immunofluorescence (z-score) (co-treatment: GDC0941 450 nM)	phospho-S6 immunofluorescence (z-score) (co-treatment: lapatinib 1 uM)	phospho-S6 immunofluorescence (z-score) (co-treatment: vehicle)
O=C(O)COc1cccc(CN(Cc2ccc(-n3cccn3)cc2)S(=O)(=O)c2cccnc2)c1 [Taprenepag] (compound 10 µM)	-0.91	0.34	-0.73
COc1ccc(C2CC(c3ccccc3)=NN2c2ccc(S(N)(=O)=O)cc2)cc1 (centres undefined) (compound 10 µM)	-3.22	-0.2	-6.71
CC(C)Cc1ccc([C@@H](C)C(=O)NS(C)(=O)=O)cc1 [Reparixin] (compound 10 µM)	0.03	0.34	-1.14
NC(N)=Nc1nc(CSCC/C(N)=N/S(N)(=O)=O)cs1 [Famotidine] (compound 10 µM)	-1.24	-0.34	-0.29
CN1[C@@H]2CC[C@H]1C[C@@H](OC(c1ccccc1)c1ccccc1)C2 [Benztropine (mesylate)] (compound 10 µM)	1.67	-1.69	0.29
CCNC(=O)[C@@H]1CCCN1C(=O)[C@H](CCCN=C(N)N)NC(=O)[C@H](CC(C)C)NC(=O)[C@@H](C)NC(=O)[C@H](Cc1ccc(O)cc1)NC(=O)[C@H](CO)NC(=O)[C@H](Cc1c[nH]c2ccccc12)NC(=O)[C@H](Cc1cnc[nH]1)NC(=O)[C@@H]1CCC(=O)N1 [Alarelin (Acetate)] (compound 10 µM)	0.86	-0.01	1
CN(C)C(=O)N[C@H]1CC[C@H](CCN2CCN(c3cccc(Cl)c3Cl)CC2)CC1 [Cariprazine (hydrochloride)] (compound 10 µM)	0.26	-1.23	1.3
CC(C)(Cc1nc(-c2ccc(O)cn2)no1)C(=O)NC1=C(C(=O)O)CCCC1 (compound 10 µM)	0.73	0.37	1.12
Cn1c(=O)c2nc[nH]c2n(C)c1=O [Theophylline] (compound 10 µM)	0.11	0.16	0.71
CCc1cc2c(cc1CC)CC(NC[C@H](O)c1ccc(O)c3[nH]c(=O)ccc13)C2 [Indacaterol (maleate)] (compound 10 µM)	-0.81	-1.41	0.92
CCn1c2ccccc2c2cc(Nc3ccnc(NCCCN4CCOCC4)n3)ccc21 (compound 10 µM)	-3.59	-8.74	-10.3
CC[C@H](C)[C@@H]1NC(=O)[C@H](Cc2ccc(OC)cc2)NC(=O)CCCSC[C@@H](C(=O)N2CCC[C@H]2C(=O)N[C@@H](CC(C)C)C(=O)NCC(N)=O)NC(=O)[C@H](CC(N)=O)NC(=O)[C@H](CCC(N)=O)NC1=O [Carbetocin] (compound 10 µM)	0.31	-0.07	0.3
CCCCCN(CCCOC)C(=O)C(CCC(=O)O)NC(=O)c1ccc(Cl)c(Cl)c1 (centres undefined) [Loxiglumide] (compound 10 µM)	0.5	0.64	0.51
